For 40 compounds, THP-1 cell loss results are on record in the supplement of paper PMC7530171.

Structures are written as SMILES. Where a name gives a salt, the structure may show the parent alone. ± gives the standard deviation.

For the test, the system named is THP-1. The experiment in a line: THP-1 cell loss relative to DMSO control; higher = more host cell loss (toxicity); extreme values may be limits of the assay. The conditions noted are these: 10 µM; 4 days; infection: M. tuberculosis H37Rv. Here is the method: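 OICR kinase inhibitor library screened in duplicate at 10 uM against M. tuberculosis-infected THP-1 macrophages, 4 days at 37 C. THP-1 cell loss (cytotoxicity or loss of adherence) was quantified from Hoechst-stained nuclei counts by high-content imaging and normalised to the 1% DMSO control; 100 = complete loss of host cells.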
In the case of `C/C(=N\N=C(N)N)c1ccc(NC(=O)Nc2ccc(/C(C)=N/N=C(N)N)cc2)cc1`, the THP-1 cell loss worked out at 3.54 ± 5%.

Compound `Nc1nc(OCC2CCCCC2)c2[nH]cnc2n1` displayed a THP-1 cell loss of 3.9 ± 5.5%.

In the case of `COc1ccc(-c2ccc3c(N4CCOC[C@@H]4C)nc(N4CCOC[C@@H]4C)nc3n2)cc1CO`, the THP-1 cell loss is 40.8 ± 2.5%.

Consider `COc1cc(SC)ccc1C(=O)N1CCC(Cc2ccccc2)CC1`, for which the THP-1 cell loss was 0.379 ± 0.54%.

Regarding `O=C1NC(=O)[C@@H](c2cn3c4c(cccc24)CCC3)[C@@H]1c1c[nH]c2ccccc12`, the THP-1 cell loss was determined as 43.4 ± 7.2%.

In turn, `COc1cc2ncnc(Nc3cccc(Br)c3)c2cc1OC` had a THP-1 cell loss of 72.7 ± 4%.

Regarding `Cc1cnc(-c2cnc(NCCNc3ccc(C#N)cn3)nc2-c2ccc(Cl)cc2Cl)[nH]1`, the THP-1 cell loss amounted to 13.7 ± 5%.

Consider `CNC(=O)c1cc(Oc2ccc(NC(=O)Nc3ccc(Cl)c(C(F)(F)F)c3)c(F)c2)ccn1`, for which the THP-1 cell loss was 43.8 ± 13%.

The compound `O=[N+]([O-])c1ccc(-c2nc(-c3ccc(F)cc3)c(-c3ccncc3)[nH]2)cc1` displayed a THP-1 cell loss of 17 ± 3.5%.

`N#CCNC(=O)c1ccc(-c2ccnc(Nc3ccc(N4CCOCC4)cc3)n2)cc1`: the THP-1 cell loss amounted to 100%.

`Cc1[nH]c(/C=C2\C(=O)Nc3ccc(S(=O)(=O)N(C)c4cccc(Cl)c4)cc32)c(C)c1C(=O)N1CCN(C)CC1` showed a THP-1 cell loss of 65.8 ± 13%.

In turn, `N#CC(c1ccnc(NCCc2cccnc2)n1)c1nc2ccccc2s1` (stereo not given) displayed a THP-1 cell loss of 100%.

Compound `O=c1[nH]nc(Sc2ncc([N+](=O)[O-])s2)n1-c1ccc2c(c1)OCCO2` had a THP-1 cell loss of 31.1 ± 44%.

`NC(=O)c1ccc2[nH]ccc2c1` showed a THP-1 cell loss of 50 ± 71%.

The compound `CCn1c(-c2nonc2N)nc2cnc(Oc3cccc(NC(=O)c4ccc(OCCN5CCOCC5)cc4)c3)cc21` registered a THP-1 cell loss of 83.5 ± 23%.

In turn, `COc1cc(O)c2c(c1)/C=C/C[C@H](O)[C@H](O)C(=O)/C=C\C[C@H](C)OC2=O` [(5Z)-7-Oxozeaenol] registered a THP-1 cell loss of 100%.

Regarding `C[C@]1(O)C[C@@H](c2nc(-c3ccc4ccc(-c5ccccc5)nc4c3)c3c(N)nccn32)C1`, the THP-1 cell loss came to 38.5 ± 4%.

Compound `Cc1cc(C(=O)NOCCO)c(Nc2ccc(I)cc2F)n(C)c1=O` returned a THP-1 cell loss of 100%.

In turn, `COc1cc2ncnc(-n3nc(-c4ccccn4)nc3N)c2cc1OC` returned a THP-1 cell loss of 67 ± 15%.

For `CN(C)C/C=C/C(=O)Nc1cc2c(Nc3ccc(F)c(Cl)c3)ncnc2cc1O[C@H]1CCOC1`, the THP-1 cell loss was determined as 77.6 ± 2.9%.

Regarding `FC(F)(F)c1ccc(/C=C/c2nc(COc3ccc(CCCCn4ccnn4)cc3)co2)cc1` [Mubritinib], the THP-1 cell loss was 51 ± 24%.

With `CC(C)(C)c1cc(NC(=O)Nc2ccc(-c3cn4c(n3)sc3cc(OCCN5CCOCC5)ccc34)cc2)no1`, the THP-1 cell loss worked out at 82.1 ± 1.3%.

`COc1cc(N2CCC(N3CCN(C)CC3)CC2)ccc1Nc1ncc(Cl)c(Nc2ccccc2S(=O)(=O)C(C)C)n1` gave a THP-1 cell loss of 26.4 ± 0.6%.

`C=CC[C@@H]1/C=C(\C)C[C@H](C)C[C@H](OC)[C@H]2O[C@@](O)(C(=O)C(=O)N3CCCC[C@H]3C(=O)O[C@H](/C(C)=C/[C@@H]3CC[C@@H](O)[C@H](OC)C3)[C@H](C)[C@@H](O)CC1=O)[C@H](C)C[C@@H]2OC` gave a THP-1 cell loss of 0%.

In turn, `CCOc1cc(N2CCC(O)CC2)ccc1Nc1ncc2c(n1)N(C)c1ccccc1C(=O)N2C` had a THP-1 cell loss of 100%.

In the case of `CC#CC(=O)Nc1cc2c(Nc3ccc(F)c(Cl)c3)ncnc2cn1`, the THP-1 cell loss is 89.9 ± 14%.

`Cc1cc(Nc2nc(N[C@@H](C)c3ccc(F)cc3)c(C#N)cc2F)n[nH]1`: the THP-1 cell loss came out at 39 ± 9.1%.

The compound `O=S(=O)(NCCNC/C=C/c1ccc(Br)cc1)c1cccc2cnccc12` [H 89 dihydrochloride] came in with a THP-1 cell loss of 10 ± 2.1%.

With `CCCS(=O)(=O)Nc1ccc(F)c(C(=O)c2c[nH]c3ncc(-c4ccc(Cl)cc4)cc23)c1F`, the THP-1 cell loss stood at 100%.

The compound `Cc1cc(F)c(Nc2ncnc3cc(OCc4ccccc4)ccc23)cc1O` had a THP-1 cell loss of 5.29 ± 7.5%.

For `CC(C)[C@H](CO)Nc1nc(Nc2cccc(Cl)c2)c2ncn(C(C)C)c2n1` [Purvalanol A], the THP-1 cell loss was 100%.

With `O=C(NC(NC(=S)Nc1ccc(F)c([N+](=O)[O-])c1)C(Cl)(Cl)Cl)C(c1ccccc1)c1ccccc1` (stereo not given), the THP-1 cell loss came out at 100%.

In the case of `Cc1ccccc1-n1c(Cn2nc(-c3cccc(O)c3)c3c(N)ncnc32)nc2cccc(C)c2c1=O`, the THP-1 cell loss was found to be 43.9 ± 23%.

For the compound `CCn1c(-c2nonc2N)nc2c(C#CC(C)(C)O)ncc(OC[C@H]3CCCNC3)c21`, the THP-1 cell loss was 15.8 ± 3.6%.

In turn, `Nc1cccc(-c2cc3c(Oc4cccc(O)c4)ncnc3[nH]2)c1` came in with a THP-1 cell loss of 25.7 ± 7.3%.

With `CC(C)(C)n1nc(-c2cccc3ccccc23)c2c(N)ncnc21` [1-Naphthyl PP1], the THP-1 cell loss came to 13.6 ± 19%.

Consider `O=C(NOC[C@H](O)CO)c1ccc(F)c(F)c1Nc1ccc(I)cc1F`, for which the THP-1 cell loss is 100%.

In the case of `Cc1cc(N2CCOCC2)cc2[nH]c(-c3c(NC[C@@H](O)c4cccc(Cl)c4)cc[nH]c3=O)nc12`, the THP-1 cell loss came out at 21.7 ± 10%.

The compound `O=C1c2ccc(O)c(O)c2C(=O)c2c(O)ccc(O)c21` [Quinalizarin] had a THP-1 cell loss of 4.66 ± 6.6%.

The compound `CSc1cccc(Nc2ncc3cc(-c4c(Cl)cccc4Cl)c(=O)n(C)c3n2)c1` yielded a THP-1 cell loss of 100%.
